Results from PubChem BioAssay (NCATS).
Where “and” joins values, the source holds several entries; their conditions need not be identical. Identical values can stand only once. Records with an inconclusive call do not appear. Calls of active or inactive are those of the source. Unless noted, the call rests on the fitted dose curve; in most records, active means well fitted curve in the direction sought with a large enough effect; inconclusive means small, poorly fitted or top-dose-only effect, or another doubt; inactive means no such curve, though single readings can be large; an effect the other way counts as inactive or inconclusive.

How the values were obtained:
[1] = target: Lysosomal acid glucosylceramidase (Homo sapiens) (UniProt P04062); test: Glucocerebrosidase-p2 (AID 348; in the data active means potency below about 10 µM; further: potency means the concentration at half of the fitted maximal effect); conditions: purified GBA, blue fluorogenic substrate, 40 min
Sequence of Lysosomal acid glucosylceramidase (Homo sapiens) (P04062 whole entry, looked up): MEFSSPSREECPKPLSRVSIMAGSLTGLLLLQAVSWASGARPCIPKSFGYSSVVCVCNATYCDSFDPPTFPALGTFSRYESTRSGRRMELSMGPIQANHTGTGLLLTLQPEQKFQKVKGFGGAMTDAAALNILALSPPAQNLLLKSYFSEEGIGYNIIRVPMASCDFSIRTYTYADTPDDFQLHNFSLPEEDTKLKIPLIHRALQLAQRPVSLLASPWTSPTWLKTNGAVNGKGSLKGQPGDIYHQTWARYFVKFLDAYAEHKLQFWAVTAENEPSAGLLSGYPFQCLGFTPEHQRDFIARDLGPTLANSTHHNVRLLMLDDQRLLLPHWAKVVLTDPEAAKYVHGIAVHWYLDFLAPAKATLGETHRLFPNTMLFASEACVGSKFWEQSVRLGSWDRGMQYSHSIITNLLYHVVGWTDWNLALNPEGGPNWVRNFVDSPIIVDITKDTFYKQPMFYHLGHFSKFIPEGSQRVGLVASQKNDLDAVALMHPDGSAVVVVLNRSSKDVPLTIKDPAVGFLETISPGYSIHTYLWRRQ
How it was run: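 Compounds titrated from 0.6 nM upwards against 0.2 nM enzyme in pH 5.9 citric acid/KH2PO4, taurocholate, tween-20; blue fluorogenic substrate 80 uM, 40 min room temperature, stopped and read Ex 365/Em 440 for AC50.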

[2] = NFAT Signaling Pathway (AID 444; active means well fitted curve in either direction with a large enough effect, not every such curve was filed as active;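 further: carbachol stimulus at about its EC50 of 1 µM final; on the % scale 0 is the no-effect control and ±100 the full control effect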); conditions: Jurkat NFAT-bla M1, carbachol, beta-lactamase ratio, 5 h; at 7.69 µM (top of the series)
How it was run: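 Jurkat cells carrying an NFAT-driven β-lactamase reporter and co-transfected muscarinic M1 receptor were treated with compound plus carbachol (1 uM final, an EC50 level) for 5 h at 37 °C. CCF4 loading followed for 1 h at RT; 460/530 nm ratio gave %activity.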

[3] = Stat Signaling Pathway (AID 446; active means well fitted curve in either direction with a large enough effect, not every such curve was filed as active;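 further: ME-180 cervical cancer cells given 40 pM IL-6 alongside compound; SIE-controlled beta-lactamase reporter measured as 460/530 nm FRET emission ratio; on the % scale 0 is the no-effect control and ±100 the full control effect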)
How it was run: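 ME-180 SIE-bla cells; overnight plating; cpd + IL-6 40 pM, 5 h, 37 C; LiveBLAzer 2.5 h RT; 460/530 nm emission ratio. Normalized to 300 pM IL-6 and 125 nM JAK inhibitor controls.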

[4] = target: Glucocorticoid receptor (Homo sapiens) (UniProt P04150); test: GR-EFC Redistribution (AID 451; calls by dose curve; further: potency means the concentration at half of the fitted maximal effect); conditions: CHO-K1 GR-EFC translocation, beta-gal luminescence, 2 h
Sequence of Glucocorticoid receptor (Homo sapiens) (P04150 whole entry, looked up, the tested form may be a part): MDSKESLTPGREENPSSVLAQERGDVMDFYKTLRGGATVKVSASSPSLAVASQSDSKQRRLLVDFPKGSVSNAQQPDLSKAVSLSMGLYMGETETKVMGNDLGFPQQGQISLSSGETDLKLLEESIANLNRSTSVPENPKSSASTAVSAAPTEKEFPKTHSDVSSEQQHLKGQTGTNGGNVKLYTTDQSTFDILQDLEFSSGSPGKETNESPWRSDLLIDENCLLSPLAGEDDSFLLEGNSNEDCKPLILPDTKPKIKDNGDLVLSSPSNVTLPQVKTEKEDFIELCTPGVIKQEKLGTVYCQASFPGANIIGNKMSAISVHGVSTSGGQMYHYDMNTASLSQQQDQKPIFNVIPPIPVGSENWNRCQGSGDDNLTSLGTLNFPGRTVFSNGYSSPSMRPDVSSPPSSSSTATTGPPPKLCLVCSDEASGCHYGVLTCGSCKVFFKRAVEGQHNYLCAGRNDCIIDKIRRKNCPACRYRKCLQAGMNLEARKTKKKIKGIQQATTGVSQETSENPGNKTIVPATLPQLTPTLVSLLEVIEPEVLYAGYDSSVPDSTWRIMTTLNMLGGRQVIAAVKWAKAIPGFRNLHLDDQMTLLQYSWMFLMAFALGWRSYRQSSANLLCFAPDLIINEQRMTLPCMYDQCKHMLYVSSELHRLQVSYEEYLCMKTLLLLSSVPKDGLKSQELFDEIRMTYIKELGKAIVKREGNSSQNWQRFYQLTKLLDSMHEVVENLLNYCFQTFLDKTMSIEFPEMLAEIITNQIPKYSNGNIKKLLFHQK
How it was run: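 CHO-K1 cells stably expressing nuclear-localized β-gal enzyme acceptor and GR fused C-terminally to the enzyme donor fragment; ligand-driven nuclear translocation restores β-gal by complementation. Compounds titrated up to 46 uM final, 2 h at 37 °C; luminescence read.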

[5] = target: Mitogen-activated protein kinase 10 (Mus musculus) (UniProt Q61831); test: JNK3 AlphaScreen Assay (AID 530; active means well fitted curve in either direction with a large enough effect, not every such curve was filed as active;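 further: kinase came from lysate of stimulated human HepG2 cells; signal reports phosphorylation of biotinylated GST-cJun 1-79 at Ser73 with 10 µM ATP; on the % scale 0 is the no-effect control and ±100 the full control effect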)
How it was run: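 Inhibitors reduce antibody binding to phosphorylated biotin-cJun, lowering AlphaScreen luminescence. Lysates from HepG2 cells pre-activated by IL-1beta plus TNF-alpha supplied JNK3; compounds were titrated.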

[6] = target: 3',5'-cyclic-AMP phosphodiesterase 4B (Homo sapiens) (UniProt Q07343); test: qHTS Assay for Inhibitors of PDE-IV (AID 607; active means well fitted activation curve with a large enough effect in the main read-out, with a control signal flat, not every such curve was filed as active; further: % of control where 0% means no effect)
Sequence of 3',5'-cyclic-AMP phosphodiesterase 4B (Homo sapiens) (Q07343 whole entry, looked up): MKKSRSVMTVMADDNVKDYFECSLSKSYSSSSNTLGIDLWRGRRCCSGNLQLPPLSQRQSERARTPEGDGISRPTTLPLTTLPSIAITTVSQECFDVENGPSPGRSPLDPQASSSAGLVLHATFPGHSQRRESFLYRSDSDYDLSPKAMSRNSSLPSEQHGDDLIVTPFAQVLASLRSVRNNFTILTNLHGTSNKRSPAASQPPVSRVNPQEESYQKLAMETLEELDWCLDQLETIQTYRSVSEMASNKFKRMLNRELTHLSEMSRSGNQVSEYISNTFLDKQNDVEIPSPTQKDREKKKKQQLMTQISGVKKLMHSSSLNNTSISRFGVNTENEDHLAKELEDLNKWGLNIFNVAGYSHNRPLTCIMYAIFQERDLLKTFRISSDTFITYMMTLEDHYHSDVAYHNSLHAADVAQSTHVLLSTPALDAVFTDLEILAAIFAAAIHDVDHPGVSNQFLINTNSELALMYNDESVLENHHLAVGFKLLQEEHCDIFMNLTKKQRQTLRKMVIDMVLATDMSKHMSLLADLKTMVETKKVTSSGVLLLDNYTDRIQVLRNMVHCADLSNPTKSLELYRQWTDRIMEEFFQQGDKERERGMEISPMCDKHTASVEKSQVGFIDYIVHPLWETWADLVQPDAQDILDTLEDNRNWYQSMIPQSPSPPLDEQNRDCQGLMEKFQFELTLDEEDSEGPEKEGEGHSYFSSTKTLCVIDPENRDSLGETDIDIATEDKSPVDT
How it was run: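 ACTOne HEK293 cells carry a modified cAMP-gated CNG channel and express endogenous PDE4; plated 1000 cells/well, compounds up to 22.9 uM final. Membrane-potential dye fluorescence (ex 535/em 590) was read; parental cells received 10 uM forskolin + 100 uM RO 20-1724.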

[7] = qHTS Assay for Lipid Storage Modulators (AID 1519; calls by dose curve); conditions: Drosophila S3 cells, BODIPY lipid droplet/cell ratio, laser cytometry, cells loaded with oleic acid; for activity change, negative = inhibition: at 57.5 µM (top of the series)
How it was run: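 Cells seeded at 5,000 per well were treated with compounds over a concentration series and loaded with oleic acid (400 uM, as added). Lipid droplet fluorescence (488 nm excitation, 500-530 nm channel) was read by laser-scanning cytometry and normalized to 20 uM Triacsin C.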

[8] = target: DNA dC->dU-editing enzyme APOBEC-3G (Homo sapiens) (UniProt Q9HC16); test: qHTS for inhibitors of Vif-A3G interactions: Validation (AID 588379); further: 0% is about no effect
Sequence of DNA dC->dU-editing enzyme APOBEC-3G (Homo sapiens) (Q9HC16 whole entry, looked up): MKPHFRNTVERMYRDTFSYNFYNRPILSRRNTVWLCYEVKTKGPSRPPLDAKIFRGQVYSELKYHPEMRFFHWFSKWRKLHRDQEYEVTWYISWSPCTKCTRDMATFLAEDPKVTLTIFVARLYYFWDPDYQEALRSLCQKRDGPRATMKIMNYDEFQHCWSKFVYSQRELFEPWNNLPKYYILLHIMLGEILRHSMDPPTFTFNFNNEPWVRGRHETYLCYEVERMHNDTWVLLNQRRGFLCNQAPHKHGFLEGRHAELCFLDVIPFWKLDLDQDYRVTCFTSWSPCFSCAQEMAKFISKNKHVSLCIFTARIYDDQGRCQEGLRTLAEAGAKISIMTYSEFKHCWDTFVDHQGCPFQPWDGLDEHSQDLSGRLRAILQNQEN
How it was run: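 HeLa cells stably expressing Vif and A3G-eYFP, 700 cells/well, incubated overnight at 37 deg C, then exposed to compound overnight at 37 deg C. Inhibition of Vif-mediated degradation read as increased yellow fluorescence (Ex 488/Em 500-530) by laser-scanning cytometry.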

[9] = test system: Zika virus NS2B-NS3 protease; test: Primary screen GU AMC qHTS for Zika virus inhibitors (AID 1347154);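 further: 0% = no-inhibitor control and -100% = no-enzyme control; nearly all actives have a fitted effect of over 70% in size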
How it was run: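 Unlinked Zika NS2B hydrophilic domain/NS3 protease domain noncovalent complex (25 nM final) in 10 mM Tris-HCl pH 8.0, 0.01% Tween 20, with AMC peptide substrate. Fluorescence (ex 340, em 450 nm) change over 15 min, room temperature; percent inhibition fitted to 4-parameter Hill equation.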

[10] = Primary qHTS for small molecule stabilizers of the endoplasmic reticulum resident proteome: Secreted ER Calcium Modulated Protein (SERCaMP) assay (AID 1508630); further: on the % scale 0 is the no-effect control and ±100 the full control effect
How it was run: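 GLuc-SERCaMP-expressing SH-SY5Y cells, pretreated 16 h with compound, are challenged with thapsigargin to empty ER calcium stores; after 4 h, coelenterazine is added directly to the medium and luminescence is imaged.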

[11] = target: Cytochrome P450 1A2 (Homo sapiens) (UniProt P05177); test: p450-cyp1a2 (AID 410; calls by dose curve; further: potency means the concentration at half of the fitted maximal effect;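 on activity change, negative = inhibition: -100% = full effect of reference inhibitor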)
Sequence of Cytochrome P450 1A2 (Homo sapiens) (P05177 whole entry, looked up): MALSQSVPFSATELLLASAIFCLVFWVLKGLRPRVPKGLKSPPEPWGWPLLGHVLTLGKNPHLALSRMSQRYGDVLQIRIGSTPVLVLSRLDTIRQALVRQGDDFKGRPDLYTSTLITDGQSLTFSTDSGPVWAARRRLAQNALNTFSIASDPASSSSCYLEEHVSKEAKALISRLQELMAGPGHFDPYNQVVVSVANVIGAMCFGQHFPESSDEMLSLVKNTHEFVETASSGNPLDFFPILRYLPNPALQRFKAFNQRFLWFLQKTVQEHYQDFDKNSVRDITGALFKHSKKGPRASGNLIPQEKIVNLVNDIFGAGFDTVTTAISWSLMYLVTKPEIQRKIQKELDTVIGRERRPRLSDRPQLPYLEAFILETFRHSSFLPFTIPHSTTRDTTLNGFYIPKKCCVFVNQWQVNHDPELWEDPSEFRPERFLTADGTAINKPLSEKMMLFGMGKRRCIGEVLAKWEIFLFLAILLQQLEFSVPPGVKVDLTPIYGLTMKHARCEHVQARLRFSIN
How it was run: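 20nM CYP1A2 with 100uM Luciferin-ME (at Km) in 100mM KPO4; compound preincubated 10 min, NADPH regeneration added, 60 min at room temperature. Luciferin quantified by luminescence after detection reagent; normalized to 57 uM furafylline.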

[12] = target: Glucocorticoid receptor (Homo sapiens) (UniProt P04150); test: GR-GFP Redistribution (AID 450;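 active means compounds whose dose series gives a full or clear partial fitted curve of increased nuclear translocation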; further: potency means the concentration at half of the fitted maximal effect); conditions: U2OS GR-GFP nuclear translocation, laser cytometry, 2 h
[13] = target: Ubiquitin carboxyl-terminal hydrolase 1 (Homo sapiens) (UniProt O94782); test: Inhibitors of USP1/UAF1: Pilot qHTS (AID 504865);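 further: rhodamine fluorescence freed from ubiquitin-rhodamine substrate followed over time; top concentration of the series differs between compounds; on the % scale 0 is the no-effect control and ±100 the full control effect; nearly all actives have a fitted effect of over 35% in size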
Sequence of Ubiquitin carboxyl-terminal hydrolase 1 (Homo sapiens) (O94782 whole entry, looked up): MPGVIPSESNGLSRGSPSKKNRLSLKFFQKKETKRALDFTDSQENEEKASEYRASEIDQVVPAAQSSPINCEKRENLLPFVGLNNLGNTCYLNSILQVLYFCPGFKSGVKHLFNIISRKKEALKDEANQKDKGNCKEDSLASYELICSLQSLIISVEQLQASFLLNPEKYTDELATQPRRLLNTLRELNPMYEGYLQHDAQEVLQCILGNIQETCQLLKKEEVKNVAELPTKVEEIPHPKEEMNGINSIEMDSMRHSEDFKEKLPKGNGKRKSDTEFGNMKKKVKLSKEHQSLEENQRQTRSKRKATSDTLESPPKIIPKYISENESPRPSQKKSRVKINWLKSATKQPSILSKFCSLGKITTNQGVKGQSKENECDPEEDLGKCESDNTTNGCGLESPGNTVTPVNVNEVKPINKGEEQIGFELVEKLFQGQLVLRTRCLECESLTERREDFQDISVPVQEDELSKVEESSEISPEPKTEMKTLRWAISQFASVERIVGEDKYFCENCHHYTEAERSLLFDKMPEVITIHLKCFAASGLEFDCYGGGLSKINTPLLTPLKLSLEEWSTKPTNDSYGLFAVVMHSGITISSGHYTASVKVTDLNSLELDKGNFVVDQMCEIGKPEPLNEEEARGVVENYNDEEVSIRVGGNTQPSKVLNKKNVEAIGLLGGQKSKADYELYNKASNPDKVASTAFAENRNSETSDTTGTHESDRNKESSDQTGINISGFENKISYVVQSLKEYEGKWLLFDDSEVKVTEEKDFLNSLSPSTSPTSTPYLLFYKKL
How it was run: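 1nM USP1/UAF1 + cpd, 15 min RT; start w/ Ub-Rho 150nM final; kinetic FL 480/540 nm, 6 reads q60 s. Buffer 50mM HEPES pH 7.8, 0.5mM EDTA, 1mM TCEP, 0.01% Tween-20, 0.1 mg/ml BSA.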

[14] = measured here: cell count channel max response
[15] = measured here: lipid channel max response

N[C@@H](CCP(=O)(O)O)C(=O)O
inactive: Potency [1] > 11.4 µM | activity change, negative = inhibition [2] 3.73% | activity, negative = inhibition [3] 11.7% [at 7.69 µM] | Potency [4] > 46 µM and > 9.22 µM | outcome [5] | Potency [6] | activity change, negative = inhibition [7] -1.66% | Potency [8] | Potency [9] | Potency [10]
-9.13%: max response [7, 15]
-5.2%: max response [7, 14]

O=C(O)[C@H]1[C@H]2CN[C@H](C(=O)O)[C@H]21
-11.8%: max response [7, 14]
inactive: Potency [12] > 46 µM | Potency [4] > 46 µM | outcome [5] | Potency [6] | activity change, negative = inhibition [7] -5.1% | Potency [8] | Potency [9] | Potency [10]
active: Potency [11] 31.6 µM
-16.1%: max response [7, 15]

CC(=O)O[C@@H]1CN2CCC1CC2
-10.5%: max response [7, 14]
inactive: Potency [11] | Potency [12] > 46 µM | Potency [4] > 46 µM | outcome [5] | Potency [6] | activity change, negative = inhibition [7] 2.83% | Potency [13] | Potency [8] | Potency [9] | Potency [10]
-8.98%: max response [7, 15]

CC(CN)CC(=O)O (configuration not stated)
inactive: Potency [9] | Potency [10]

CNCCc1cnc[nH]1
-7.35%: max response [7, 14]
inactive: Potency [11] | Potency [4] > 46 µM | activity change, negative = inhibition [7] 4.08% | Potency [8] | Potency [9] | Potency [10]
-3.08%: max response [7, 15]

CCc1cccc(CC)c1NC1=NCCN1
inactive: Potency [9] | Potency [10]

CCOC(=O)CN1C(=O)CC(C[C@@H](O)C2C[C@@H](C)C[C@H](C)C2=O)CC1=O (some centres not stated)
inactive: Potency [9] | Potency [10]

C=C1C([C@@H](O)C[C@H](C)C2O[C@@]3(CCCCO3)CC[C@H]2C)OC2CC[C@@]3(CC[C@@H](/C=C/[C@@H](C)C4CC(C)=C[C@]5(O4)O[C@H](C[C@@](C)(O)C(=O)O)CCC5O)O3)OC2[C@@H]1O (some centres not stated)
inactive: activity change, negative = inhibition [9] 0.872% [at 4.99 µM] | activity change, negative = inhibition [10] -21.6% [at 1.51 µM]

NC(N)=Nc1ccc2[nH]c3c(c2c1)C[C@]1(O)[C@@H]2Cc4ccc(O)c5c4[C@]1(CCN2CC1CC1)[C@@H]3O5
inactive: Potency [11] | Potency [12] > 46 µM | Potency [4] > 46 µM | outcome [5] | Potency [6] | activity change, negative = inhibition [7] -1.94% | Potency [8] | Potency [9] | Potency [10]
2.17%: max response [7, 14]
1.06%: max response [7, 15]
